# A549 tox-1 = Nrf2 qHTS screen for inhibitors: counterscreen for cytotoxicity; 390,000 tested, 0.16% active; Potency, µM (titrated, usually from 46 µM), for inactives: top-dose activity change, negative = cytotoxicity, usual class: inhibitors; A549 ARE-Fluc cells, CellTiter-Fluor viability, 18-24 h; further: potency means the concentration at half of the fitted maximal effect; on the % scale 0 is the no-effect control and ±100 the full control effect
#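 A549 ARE-Fluc cells in 5% FBS OPTI-MEM, 5000 cells/well, rested 2 h then exposed to compounds in concentration-response for 18-24 h at 37 °C. Viability by CellTiter-Fluor fluorescence (Ex 405/Em 525) after 30 min; luciferase luminescence (BugLite, 15 min, RT) read afterwards.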
# IL-2 act = qHTS of IL-2 Activators; IL-2 activation reporter assay, cell-based qHTS; stimulated with anti-CD3/CD4/CD28 beads; in transgenic mouse T cells; activation, % (series mostly up to about 46 µM); 360,000 tested, 0.065% active; AID 652025, 2013; in the data active means activation above about 50%; inconclusive means mostly about 30% to 49%; further: 0% is about no effect
#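 Readout: EGFP and DsRed signals by fluorescent plate cytometry. Unstimulated transgenic mouse T cells received compound 60 min before antibody-bead stimulation, then incubated 18 h at 37 degrees C.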
# Nrf2 activator = qHTS of Nrf2 Activators. Potency, µM (series often up to 46.1 µM), for inactives: at the highest dose activation, most hits filed as activators. 410,000 tested, 0.31% active. AREc32 ARE-luciferase reporter (MCF7-derived line), luminescence, 24 h; further: potency means the concentration at half of the fitted maximal effect; % of control where 0% means no effect; nearly all actives have a fitted effect of over 65% in size
#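 AREc32 cells carrying an ARE-driven firefly luciferase reporter were seeded at 1000 cells/well in OPTI-MEM with 5% FBS, then exposed to compound for 24 hr at 37 deg C. Luminescence was read with Steady-Glo after 30 min at RT.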
# Nrf2 block = Nrf2 qHTS screen for inhibitors; Potency, µM (titrated, usually from 46 µM), for the others: top-dose activity change, negative = inhibition, hits mostly inhibitors; 360,000 tested, 2.1% active; A549 ARE-Fluc reporter, luciferase luminescence, 18-24 h; AID 504444, 2011; further: potency means the concentration at half of the fitted maximal effect; on the % scale 0 is the no-effect control and ±100 the full control effect; nearly all actives have a fitted effect of over 60% in size
#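 Concentration-response testing used A549 ARE_Fluc cells at 5000 cells/well. Following an 18-24 h compound incubation, viability was read by fluorescence (Ex 405/Em 525) and luciferase output by luminescence.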
# FLuc enzyme inh = Nrf2 qHTS screen for inhibitors: Purified Fluc Biochemical Counterscreen for Hit Validation; shares compounds with Nrf2 block; purified firefly luciferase, luminescence inhibition; Potency, µM (doses to about 57.5 µM), inactives show at the highest dose activity change, negative = inhibition, actives largely listed as inhibitors; 1,400 tested, 4% active; AID 720522, 2013; further: potency means the concentration at half of the fitted maximal effect; on the % scale 0 is the no-effect control and ±100 the full control effect; nearly all actives have a fitted effect of over 65% in size
# Target sequence (P08659 whole entry, looked up): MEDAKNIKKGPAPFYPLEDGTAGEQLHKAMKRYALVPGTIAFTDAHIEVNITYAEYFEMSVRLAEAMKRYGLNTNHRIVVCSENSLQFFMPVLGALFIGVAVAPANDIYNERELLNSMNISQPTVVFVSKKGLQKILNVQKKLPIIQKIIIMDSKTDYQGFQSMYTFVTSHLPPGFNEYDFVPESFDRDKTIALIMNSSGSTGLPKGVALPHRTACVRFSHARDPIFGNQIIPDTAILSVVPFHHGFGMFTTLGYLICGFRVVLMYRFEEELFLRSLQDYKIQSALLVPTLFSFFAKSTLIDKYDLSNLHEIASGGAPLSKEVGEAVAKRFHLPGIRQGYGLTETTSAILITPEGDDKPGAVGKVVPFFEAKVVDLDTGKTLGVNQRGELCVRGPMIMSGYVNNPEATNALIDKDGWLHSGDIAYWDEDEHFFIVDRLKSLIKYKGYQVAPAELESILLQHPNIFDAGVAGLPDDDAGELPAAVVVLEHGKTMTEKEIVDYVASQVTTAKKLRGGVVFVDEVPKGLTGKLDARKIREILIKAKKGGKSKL
# A549 tox-2 = Nrf2 qHTS screen for inhibitors: A549 ARE-Fluc Cytotoxicity Counterscreen for Hit Validation; A549 ARE-Fluc cells, cytotoxicity counterscreen; shares compounds with Nrf2 block; 1,400 tested, 2% active; AID 720523, 2013; Potency, µM (titrated, usually from 46.1 µM), inactives show top-dose activity change, negative = cytotoxicity, actives largely listed as inhibitors;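 further: potency means the concentration at half of the fitted maximal effect; cells exposed to compounds for 18 to 24 hours; on the % scale 0 is the no-effect control and ±100 the full control effect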
# ARE-Fluc inh = Nrf2 qHTS screen for inhibitors: Nrf2 A549 ARE-Fluc Confirmation Assay for Hit Validation | shares compounds with Nrf2 block | A549 ARE-firefly luciferase reporter, luminescence | Potency, µM (titrated, usually from 46.1 µM), for inactives: top-dose activity change, negative = inhibition, usual class: inhibitors | 1,400 tested, 74% active | AID 720524, 2013; further: potency means the concentration at half of the fitted maximal effect; on the % scale 0 is the no-effect control and ±100 the full control effect; nearly all actives have a fitted effect of over 65% in size
# * marks the source's active call; other numbers are inactive results; ? = inconclusive; · = no result given; [ ] = dose if it differs, or a comment. Hits are enriched below; roughly 2.3% of the tested compounds scored in any of these assays. Unless noted, the call rests on the fitted dose curve; in most records, active means well fitted curve in the direction sought with a large enough effect; inconclusive means small, poorly fitted or top-dose-only effect, or another doubt; inactive means no such curve, though single readings can be large; an effect the other way counts as inactive or inconclusive.
SMILES,A549 tox-1,IL-2 act,Nrf2 activator,Nrf2 block,FLuc enzyme inh,A549 tox-2,ARE-Fluc inh
COc1ccc(NC(=O)c2ccc3c(c2)NC(=O)CS3)cc1S(=O)(=O)Nc1ccc(Br)cc1,2.3%,-1.8,-0.6%,-29.8%,·,·,·
Cc1ccc(C)c(N2CCN(C(=O)CCS(=O)(=O)c3ccc4c(c3)NC(=O)C(C)S4)CC2)c1 (stereo not given),-1.2%,-0.6,-0.5%,6.51µM*,0.5%,-15.3%,6.51µM*
Cc1ccc(S(=O)(=O)c2[nH]c(-c3ccccc3)nc2SC(C)C(=O)O)cc1 (stereo not given),-2.3%,·,-0.2%,6.6%,·,·,·
CCCCN1C(=O)/C(=C/C=C2\Oc3ccccc3N2CC)SC1=S,?,-57.2,-0.4%,-9.7%,·,·,·
Cc1nc2ccc(NC(=O)c3cccs3)cc2c(=O)n1Cc1ccc(Cl)cc1,?,-1.6,8.8%,4.61µM*,-10.6%,?,16.4µM*
CNCCN(C)c1nc(-c2cccs2)nc2ccccc12,0.0%,·,·,-11.7%,·,·,·
O=C(Nc1ccc(N2CCOCC2)cc1)c1ccc(Cl)c(S(=O)(=O)N2CCCCC2)c1,-7.3%,-0.5,0.4%,4.11µM*,-2.3%,-2.7%,5.17µM*
CC(C)Cn1c(N)c(C(=O)COC(=O)/C=C/c2ccccc2)c(=O)n(C)c1=O,?,-0.6,0.2%,6.51µM*,1.3%,-4.8%,7.31µM*
Cc1oc(-c2ccc(C(=O)Nc3cccc(C(F)(F)F)c3)cc2)nc1CSc1ccccc1,?,·,-0.8%,5.8µM*,-1.1%,-25.7%,1.84µM*
COc1ccc(-c2c(C#N)c(SCC(=O)c3cc4ccccc4oc3=O)nc(C)c2C(=O)Nc2ccccc2)cc1,-12.8%,1.7,-0.4%,6.51µM*,-19.0%,-18.4%,14.6µM*
Cc1cc(C(=O)CN2C(=O)c3ccccc3S2(=O)=O)c(C)n1CC1CCCO1 (stereo not given),3.0%,0.9,-2.1%,0.92µM*,1.35µM*,-1.4%,1.16µM*
Cc1cc(C)cc(NC(=O)Nc2ccc3c(c2)N(C)C(=O)CS3)c1,12.0%,8.5,2.6%,?,·,·,·
C/C(=N\NC(=O)c1cc(-c2cccc([N+](=O)[O-])c2)n[nH]1)c1ccccc1O,?,0.9,-1.2%,9.2µM*,-13.5%,-3.2%,?
COc1cccc2c1C(=O)c1c(O)c3c(c(O)c1C2=O)CC(O)(C(=O)CO)CC3OC1CC(N(C)C)C(O)C(C)O1 (stereo not given),?,-6.6,-1.7%,0.461µM*,?,?,0.259µM*
CC1C=CC(C)C(C(=O)c2ccccc2)C1C(=O)c1ccccc1 (stereo not given),·,-2.9,-0.3%,·,·,·,·
CN(C)c1ccc(CNC(=O)C2CCCN(S(=O)(=O)c3ccc4c(c3)CCCC(=O)N4)C2)cc1 (stereo not given),-0.4%,·,-0.6%,5.8µM*,-9.9%,-0.5%,?
Cc1cc2c(s1)c1cnn(Cc3ccc(C)c(F)c3)c(=O)c1n2C,-0.2%,·,·,2.8%,·,·,·
COc1ccc(NC(=O)CCSc2nc(-c3ccco3)cc(C(F)(F)F)n2)cc1OC,-9.6%,·,1.1%,-8.5%,·,·,·
Nc1ccc(-c2cc3ccccc3c(=O)o2)cc1,-0.6%,0.6,6.0%,?,1.51µM*,-3.4%,2.31µM*
COc1ccc(NS(=O)(=O)c2cccc(NC(=O)c3ccc(S(=O)(=O)N4CCCCCC4)cc3)c2)cc1,?,-0.5,0.2%,5.8µM*,-2.5%,-14.5%,5.8µM*
Cc1ccc(NC(=S)NC(=O)c2ccc(F)cc2)cc1S(=O)(=O)Nc1ccccc1Cl,?,-6.0,2.1%,7.31µM*,-10.0%,-11.7%,?
O=C(Nc1ccncc1)C1C(=O)c2ccccc2N(Cc2ccccc2)C1=O (stereo not given),5.4%,·,·,?,·,·,·
Cc1ccc(-c2nc3ccccn3c2C=O)cc1,-2.6%,0.4,20.1%,?,·,·,·
CC(C)(C)c1cc(C(=O)NN)n(Cc2ccc(F)cc2)n1,-0.6%,3.9,0.6%,-18.6%,·,·,·
CNC(=O)c1ccc(N(Cc2ccccc2C)S(C)(=O)=O)cc1,9.2%,0.0,1.8%,3.9%,·,·,·
Cc1ccc(NC(=O)C2CCN(S(=O)(=O)c3ccc4c(c3)CCCC(=O)N4)CC2)cc1N(C)C,-3.9%,-1.7,0.0%,?,·,·,·
COc1ccc(C2/C=C\CN([S+](=O)([O-])c3ccc4ccccc4c3)C(C)C(=O)N2Cc2ccc(F)cc2)cc1 (stereo not given),-1.1%,·,·,-6.4%,·,·,·
CCOc1ccc(CCNC(=O)c2cc(C)nc3c2c(C)nn3-c2cccc(F)c2)cc1,-10.8%,·,8.2%,-14.4%,·,·,·
CC12Cc3ccc4ccccc4c3C=C1C[N+](C)(C)C2 (stereo not given),-18.9%,0.3,-0.5%,1.3µM*,-0.4%,-7.1%,18.4µM*
COCCn1c(CN2CCN(c3cccc(Cl)c3)CC2)nc2c1c(=O)n(C)c(=O)n2C,-26.4%,-2.6,0.5%,6.51µM*,-1.2%,-5.5%,·

# From PubChem BioAssay
